Results on six compounds are retold here after PubChem BioAssay.

Activity calls are given as the source filed them.

Assay [1] relates to Plasmodium falciparum Sir2 (PF13_0152, Sir2A). The experiment in a line: pfSir2 binders on small-molecule microarrays, primary screen, biochemical, small-molecule microarray, 635 nm fluorescence (AID 1098).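 Also: score merges spot fluorescence intensity with its signal-to-noise ratio.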 Conditions: small-molecule microarray binding, fluorescence 635 nm; higher = more signal.
Assay [2] can be described thus: small-molecule microarray binders of probe aDKK1, primary screen, biochemical, biotinylated probe, 635/667 nm fluorescence (AID 1099).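 Also: score merges 667nm spot fluorescence with signal to noise across triplicate slides.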 Conditions: higher = more signal.
Assay [3] can be described thus: small-molecule microarray binders of probe aCHRDL2, primary screen, biochemical, biotinylated probe, 635/667 nm fluorescence (AID 1100). Conditions: higher = more signal.
Assay [4] can be described thus: splicing luciferase reporter signal modulators, primary screen, spliceosome inhibition project, cell-based, HEK293, splice +/- reporter (AID 1101).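 Also: HEK293 cells carrying a splicing-competent luciferase reporter gene; test concentration not given here.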 The settings on record: luminescence, 24 h, higher = more signal, called active from +8 up or from −8 down.
Assay [5] concerns the target Fibroblast growth factor 10 (Homo sapiens) (UniProt O15520). The assay can be described thus: FGF10 binders on small-molecule microarrays, primary screen, biochemical, small-molecule microarray, 635 nm fluorescence (AID 1102). The settings on record: FGF10 binding, fluorescence 635 nm, higher = more signal.
The test system of assay [6] is glycogen synthase kinase-3 (GSK3A per assay name; protocol says GSK3B). The assay can be described thus: GSK3 binders on small-molecule microarrays, primary screen, biochemical, small-molecule microarray, 635 nm fluorescence, GSK3A (AID 1103). Also: the record names both GSK3A and GSK3B. Conditions: small-molecule microarray binding, fluorescence 635 nm; higher = more signal.
In assay [7] the target is Epidermal growth factor receptor (Homo sapiens) (UniProt P00533). The experiment in a line: EGFR binders on small-molecule microarrays, primary screen, biochemical, small-molecule microarray, 635 nm fluorescence (AID 1104).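 Also: score merges 667 nm emission intensity with spot signal to noise over triplicate slides.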 The settings on record: EGFR binding, higher = more signal.
Chain of Epidermal growth factor receptor (Homo sapiens) (P00533 whole entry, looked up): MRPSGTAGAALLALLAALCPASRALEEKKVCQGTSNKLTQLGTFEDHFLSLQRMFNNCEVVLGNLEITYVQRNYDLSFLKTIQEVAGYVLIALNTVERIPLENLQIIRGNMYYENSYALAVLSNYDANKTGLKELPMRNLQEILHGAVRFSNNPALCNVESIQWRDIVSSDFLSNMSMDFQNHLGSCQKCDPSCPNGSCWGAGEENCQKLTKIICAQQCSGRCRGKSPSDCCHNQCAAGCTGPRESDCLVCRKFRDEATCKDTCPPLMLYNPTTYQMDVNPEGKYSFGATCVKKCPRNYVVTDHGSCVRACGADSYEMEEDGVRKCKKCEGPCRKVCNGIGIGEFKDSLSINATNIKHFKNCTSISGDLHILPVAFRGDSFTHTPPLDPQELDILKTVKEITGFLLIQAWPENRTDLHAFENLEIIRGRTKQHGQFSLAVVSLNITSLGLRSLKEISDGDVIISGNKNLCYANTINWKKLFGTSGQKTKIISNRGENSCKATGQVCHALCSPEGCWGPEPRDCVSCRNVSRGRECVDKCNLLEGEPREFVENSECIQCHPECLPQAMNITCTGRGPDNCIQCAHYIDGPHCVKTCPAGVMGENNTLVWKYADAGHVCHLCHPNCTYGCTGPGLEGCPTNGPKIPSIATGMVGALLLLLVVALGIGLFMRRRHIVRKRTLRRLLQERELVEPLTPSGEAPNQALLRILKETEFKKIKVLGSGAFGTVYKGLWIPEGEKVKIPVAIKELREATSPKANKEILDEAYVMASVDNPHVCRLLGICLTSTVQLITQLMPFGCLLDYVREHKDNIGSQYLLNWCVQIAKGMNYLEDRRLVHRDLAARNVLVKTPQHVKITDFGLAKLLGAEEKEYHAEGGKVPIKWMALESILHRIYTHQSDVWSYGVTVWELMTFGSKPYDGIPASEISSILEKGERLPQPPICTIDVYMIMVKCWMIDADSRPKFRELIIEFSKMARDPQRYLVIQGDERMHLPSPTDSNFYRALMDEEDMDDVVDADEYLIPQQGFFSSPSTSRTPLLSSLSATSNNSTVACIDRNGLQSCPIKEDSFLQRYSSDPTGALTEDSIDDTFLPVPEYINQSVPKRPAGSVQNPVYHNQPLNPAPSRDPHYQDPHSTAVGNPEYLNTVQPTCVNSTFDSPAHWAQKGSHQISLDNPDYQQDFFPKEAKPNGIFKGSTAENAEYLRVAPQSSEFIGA
The target in assay [8] is Follistatin-related protein 3 (Homo sapiens) (UniProt O95633). The experiment in a line: FSTL3 binders on small-molecule microarrays, primary screen, biochemical, small-molecule microarray, 635 nm fluorescence (AID 1105).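 Also: score merges emission near 667 nm and signal to noise per printed spot across three slides.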 Conditions: FSTL3 binding, higher = more signal.
Chain of Follistatin-related protein 3 (Homo sapiens) (O95633 whole entry, looked up): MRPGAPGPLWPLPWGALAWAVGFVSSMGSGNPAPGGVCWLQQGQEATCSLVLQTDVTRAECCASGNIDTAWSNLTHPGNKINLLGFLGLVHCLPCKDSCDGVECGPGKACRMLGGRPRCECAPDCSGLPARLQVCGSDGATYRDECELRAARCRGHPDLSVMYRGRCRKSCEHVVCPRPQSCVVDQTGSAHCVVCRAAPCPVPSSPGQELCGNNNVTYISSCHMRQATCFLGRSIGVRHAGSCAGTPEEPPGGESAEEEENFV
The target in assay [9] is Dickkopf-related protein 1 (Homo sapiens) (UniProt O94907). The experiment in a line: DKK1 binders on small-molecule microarrays, primary screen, biochemical, small-molecule microarray, 635 nm fluorescence scan (AID 1106).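 Also: score merges emission near 667 nm with signal to noise over three replicate slides.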 Conditions: DKK1 binding, higher = more signal.
Chain of Dickkopf-related protein 1 (Homo sapiens) (O94907 whole entry, looked up): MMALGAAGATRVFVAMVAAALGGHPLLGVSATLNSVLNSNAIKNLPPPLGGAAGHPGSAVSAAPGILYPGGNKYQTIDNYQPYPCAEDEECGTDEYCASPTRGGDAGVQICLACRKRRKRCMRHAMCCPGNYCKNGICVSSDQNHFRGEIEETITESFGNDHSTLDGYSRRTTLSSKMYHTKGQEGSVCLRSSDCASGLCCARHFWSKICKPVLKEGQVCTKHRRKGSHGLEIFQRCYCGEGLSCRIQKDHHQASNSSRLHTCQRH
Assay [10] deals with Inhibin beta A chain (activin A). The experiment in a line: INHBA (activin A) binders on microarrays, primary screen, biochemical, small-molecule microarray, 635 nm fluorescence scan (AID 1107).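 Also: mouse activin A protein probed at 4.33 µg/mL on printed slides; score merges bound-protein fluorescence near 667 nm with spot signal-to-noise.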 The settings on record: small-molecule microarray binding, higher = more signal.
Assay [11] concerns Human papillomavirus type 1a protein E7 (residues 44-93). The experiment in a line: HPV1a E7 fragment binders on microarrays, primary screen, biochemical, small-molecule microarray, residues 44-93, 635 nm fluorescence (AID 1108).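 Also: E7 fragment applied at 1 µg/mL in TBST for 1 h at 4 C; score combines spot fluorescence with its signal to noise ratio.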 The settings on record: small-molecule microarray binding, fluorescence 635 nm; higher = more signal.
Assay [12] can be described thus: modulators of HCV replicon luciferase signal, primary screen, HCV replication inhibitor project, Huh7 cells, luciferase reporter (AID 1109).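 Also: huh7 hepatoma cells harbouring a luciferase neomycin HCV replicon reporter; luciferase luminescence as measure of HCV replicon replication; test concentration not given here.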 Conditions: 48 h, higher = more signal.
The target of assay [13] is Left-right determination factor 2 (Homo sapiens) (UniProt O00292). The assay can be described thus: LEFTY2 binders on small-molecule microarrays, primary screen, biochemical, small-molecule microarray, 635 nm fluorescence scan (AID 1110). The settings on record: LEFTY2 binding, higher = more signal.
Chain of Left-right determination factor 2 (Homo sapiens) (O00292 whole entry, looked up): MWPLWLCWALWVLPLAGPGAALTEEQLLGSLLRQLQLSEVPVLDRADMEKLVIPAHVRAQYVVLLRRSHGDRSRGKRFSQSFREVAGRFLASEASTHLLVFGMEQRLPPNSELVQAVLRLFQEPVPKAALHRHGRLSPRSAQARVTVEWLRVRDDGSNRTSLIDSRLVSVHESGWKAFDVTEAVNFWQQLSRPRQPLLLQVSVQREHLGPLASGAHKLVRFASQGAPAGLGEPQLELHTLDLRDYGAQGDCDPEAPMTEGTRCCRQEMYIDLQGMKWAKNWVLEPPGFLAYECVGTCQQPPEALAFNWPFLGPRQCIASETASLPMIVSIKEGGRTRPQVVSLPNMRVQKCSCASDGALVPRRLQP
Assay [14] addresses Calmodulin-1 (Homo sapiens) (UniProt P0DP23). The assay can be described thus: CALM1 binders on microarrays, EGTA buffer, profiling panel, biochemical, small-molecule microarray, Cy5-labelled CALM1 (AID 1111).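 Also: labelled calmodulin applied in Tris saline Tween buffer holding calcium plus EGTA and DTT.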 Conditions: Cy5-CALM1 binding fluorescence, higher = more signal.
For assay [15] the target is unchanged. The assay can be described thus: calcium-bound CALM1 binders on microarrays, profiling panel, artefact control for SMM control-protein annotation, biochemical, small-molecule microarray, Cy5-labelled CALM1, plus calcium (AID 1112).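 Also: score merges spot fluorescence with signal to noise from triplicate slides.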 The settings on record: Cy5-CALM1 binding fluorescence, higher = more signal.
Assay [16] in a line: small-molecule microarray binders of probe aWnt5a, primary screen, biochemical, biotinylated probe, 635/667 nm fluorescence (AID 1113).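 Also: score merges 667 nm fluorescence intensity with signal-to-noise per printed feature.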 Conditions: higher = more signal.
Assay [17] can be described thus: small-molecule microarray binders of probe aShh, primary screen, biochemical, biotinylated probe, 635/667 nm fluorescence (AID 1114).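 Also: probe is biotin-labelled aShh protein from a stem cell growth factor screen; measures binding of labelled protein to compounds printed on the slide; score merges feature fluorescence at 667 nm with signal-to-noise.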 The settings on record: higher = more signal.
Assay [18] can be described thus: small-molecule microarray binders of probe aNog, primary screen, biochemical, biotinylated probe, 635/667 nm fluorescence (AID 1115).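 Also: probe is biotinylated aNog protein used at 0.15 µg/mL for 1 h at 4 C; z-score combines 667 nm fluorescence of each spot with its signal to noise.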 The settings on record: higher = more signal.
In assay [19] the target is Torsin-1A-interacting protein 1 (Homo sapiens) (UniProt Q5JTV8). The experiment in a line: LAP1 binders from COS7 cell lysate, primary screen, small-molecule microarray, 635/667 nm fluorescence (AID 1116). Conditions: COS7-hLAP1 lysate binding, 635 nm fluorescence, higher = more signal.
Chain of Torsin-1A-interacting protein 1 (Homo sapiens) (Q5JTV8 whole entry, looked up): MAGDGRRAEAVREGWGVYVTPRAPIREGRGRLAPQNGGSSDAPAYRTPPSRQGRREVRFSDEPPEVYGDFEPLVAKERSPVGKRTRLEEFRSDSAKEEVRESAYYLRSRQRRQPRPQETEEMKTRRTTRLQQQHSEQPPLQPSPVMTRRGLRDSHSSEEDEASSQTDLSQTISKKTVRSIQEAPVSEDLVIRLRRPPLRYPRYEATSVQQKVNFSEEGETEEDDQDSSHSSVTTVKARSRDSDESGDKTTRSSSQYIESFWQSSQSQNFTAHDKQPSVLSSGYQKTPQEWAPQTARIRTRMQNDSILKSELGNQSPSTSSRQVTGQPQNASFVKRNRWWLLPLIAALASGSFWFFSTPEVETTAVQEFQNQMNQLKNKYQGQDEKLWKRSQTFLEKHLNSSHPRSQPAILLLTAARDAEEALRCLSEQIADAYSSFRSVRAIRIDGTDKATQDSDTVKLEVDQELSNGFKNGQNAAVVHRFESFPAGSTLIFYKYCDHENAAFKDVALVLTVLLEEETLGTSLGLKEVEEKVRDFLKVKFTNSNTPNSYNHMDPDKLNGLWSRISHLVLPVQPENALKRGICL
Assay [20] deals with Alpha-bungarotoxin (Bungarus multicinctus) (UniProt P60615). The experiment in a line: alpha-bungarotoxin binders on microarray, profiling panel, artefact control for SMM control protein annotation, biochemical, small-molecule microarray, Alexa647 label, 635/667 nm fluorescence (AID 1117). Conditions: alpha-BTX-A647 binding fluorescence, higher = more signal.
Chain of Alpha-bungarotoxin (Bungarus multicinctus) (P60615 whole entry, looked up): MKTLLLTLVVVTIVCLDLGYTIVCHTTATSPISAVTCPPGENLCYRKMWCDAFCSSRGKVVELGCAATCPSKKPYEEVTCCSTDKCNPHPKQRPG

Chain of Fibroblast growth factor 10 (Homo sapiens) (O15520 whole entry, looked up): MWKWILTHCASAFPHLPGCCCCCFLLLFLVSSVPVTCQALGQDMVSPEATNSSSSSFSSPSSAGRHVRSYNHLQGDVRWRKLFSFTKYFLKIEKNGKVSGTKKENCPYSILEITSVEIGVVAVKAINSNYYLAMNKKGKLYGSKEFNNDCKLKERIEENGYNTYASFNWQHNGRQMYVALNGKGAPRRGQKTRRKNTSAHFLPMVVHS

For `C=C[C@H](COC(C)=O)N(Cc1ccc(OC(C)=O)c(OC)c1)S(=O)(=O)c1ccc(Br)cc1`, the composite z-score stood at 0.723 in assay [1]; 0.64 in [2]; 0.612 in [3]; 0.934 in assay [5]; 1.06 in assay [6]; 0.493 in assay [7]. For the same compound, the composite z-score in [8] amounted to 0.579; in assay [9], 0.844; in assay [10], 0.426; in assay [11], 1.29; in [13] it was 0.461; in assay [14], 1.05. Also, the composite z-score was 0.267 in assay [15]; 0.0479 in assay [16]; -0.291 in assay [17]; -0.407 in assay [18]; 0.788 in assay [19]; 0.998 in assay [20]. The z-score in assay [4] was -1.16 (inactive); in [12], -0.0847.

Regarding `O=C(CCN1CCOCC1)c1cccc(O)c1`, the composite z-score was 1.63 in assay [1]; 0.191 in assay [2]; -0.399 in assay [3]; 1.37 in assay [5]; 1.22 in [6]; 1.74 in assay [7]. The composite z-score in [8] was 1.49; in assay [9] it was 1.8; in [10], 1.53; in [11], 0.591; in assay [13], 1.47; in assay [14] it was -0.396. For the same compound, the composite z-score was -1.21 in [15]; -0.0372 in [16]; -0.123 in assay [17]; -0.158 in [18]; 0.0422 in assay [19]; 1.4 in assay [20]. Moreover, the z-score is 0.964 (inactive) in assay [4] and -3.35 in assay [12].

As for `CC(C)N1CC=CC23O[C@@H]4C=CCOC(=O)[C@@H]4[C@H]2C(=O)N(CCO)[C@@H]3C1=O` (stereo not given in full), the composite z-score in [1] is 1.58; in assay [2] it was -0.256; in assay [3] it was 0.651; in [5], -1.61; in assay [6], -0.897; in assay [7] it was -0.859. Also, the composite z-score was -0.447 in [8]; -1.61 in assay [9]; -0.223 in assay [10]; 0.723 in assay [11]; -1.65 in [13]; -0.248 in assay [14]. The composite z-score was 0.641 in assay [15]; -0.206 in [16]; -0.11 in assay [17]; -0.178 in assay [18]; 0.0566 in [19]; -1.15 in assay [20]. Also, the figures for the z-score in assay [4] and in assay [12] were -0.262 (inactive) and -0.0497, respectively.

For the compound `O=C(CS)NCCCCCCNC(=O)[C@H]1C[C@H]2C(=O)NCC(=O)N2[C@H]1c1ccc(O)cc1`, the composite z-score was 0.576 in [1]; -0.213 in assay [2]; 0.694 in [3]; -0.175 in assay [5]; -0.607 in assay [6]; -0.606 in assay [7]. The composite z-score was -0.46 in assay [8]; 0.22 in assay [9]; -0.58 in assay [10]; -0.175 in assay [11]; -0.571 in [13]; -0.156 in [14]. Further, the composite z-score in [15] is 0.802; in [16] it was -0.171; in assay [17] it was -0.286; in assay [18] it was -0.379; in assay [19], -0.633; in assay [20] it was 0.136. Further, the z-score was -0.295 (inactive) in assay [4] and -0.344 in [12].

Take `CN(C)CCCCCCNC(=O)[C@H]1C[C@H]2C(=O)N[C@@H](CCCCN)C(=O)N2[C@H]1c1ccc(O)cc1`: the composite z-score came to 2.14 in assay [1]; 2.83 in [2]; 1.71 in assay [3]; 1.29 in assay [5]; 1.48 in assay [6]; 1.6 in assay [7]. In addition, the composite z-score in assay [8] is 1.65; in assay [9], 2.15; in [10], 1.45; in assay [11], 1.48; in assay [13], 1.56; in [14] it was 2.01. In addition, the composite z-score in assay [15] came to 1.14; in [16] it was 0.914; in assay [17] it was 2.1; in assay [18], 3.38; in [19] it was 4.52; in [20], 2.42. Also, the z-score in assay [4] was 0.509 (inactive); in [12] it was -0.181.

For the compound `CC(C)C(=C=CC[C@H](O)c1ccccc1OCCO)C[C@H](O)c1ccccn1`, the composite z-score in [1] is 1.62; in [2] it was 0.0012; in assay [3], -0.203; in assay [5], 0.764; in [6], 0.559; in [7], -0.536. The composite z-score in [8] was -0.0639; in assay [9], -0.0832; in assay [10], 0.407; in [11], 0.143; in assay [13] it was 0.64; in assay [14], -0.227. Also, the composite z-score in assay [15] is -0.253; in assay [16], -0.0607; in assay [17], -0.2; in assay [18] it was 0.381; in assay [19], 0.94; in assay [20], 1.38. In addition, the z-score was -0.705 (inactive) in assay [4] and -0.493 in assay [12].
